ADAM17 inh: inhibits human ADAM17 | inhibition, % at 6.95 µM | P78536 | 370,000 tested, 0.83% active | AID 720648 | recombinant ADAM17, EDANS/DABCYL FRET peptide cleavage;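 active = inhibition above the mean of compounds lying between control limits plus 3 SD, set per campaign, cut at about 8.5% in these data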;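 note: 0% = DMSO-only wells as the low control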
PLC-gamma1 inh: inhibitors of human phospholipase C gamma1 | inhibition, % at 12.2 µM | P19174 | purified PLC-gamma1, fluorogenic substrate, fluorescence | 370,000 tested, 0.84% active; in the data active = inhibition above about 9.5%
PLC-beta3 inh: inhibitors of human phospholipase C beta3; Q01970; Purified PLC-beta3, fluorogenic substrate, fluorescence; inhibition, % at 12.2 µM; 370,000 tested, 0.18% active; in the data active = inhibition above about 11%;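 note: 0% = median of compound wells on plate and 100% = full blocker control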
sPLA2-III inh: Blocks human group III sPLA2 activity; inhibition, % at 12.2 µM; AID 743126; Q9NZ20; 370,000 tested, 0.56% active; QFRET BODIPY PC-A2 liposome hydrolysis, fluorescence;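 active = inhibition above mean plus 3 SD of compounds lying within the high and low control bounds, cut at about 19% in these data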;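 note: 0% = median of test compound wells and 100% = no enzyme DMSO wells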
proKLK7 act: activates the human kallikrein-7 zymogen; activation, % at 7 µM; P49862; 370,000 tested, 0.9% active; purified proKLK7, EDANS-DABCYL substrate fluorescence; 100% is mature enzyme control, 0% vehicle;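 active = activation above the mean of all tested compounds plus 3 SD, computed per campaign excluding outliers beyond control limits, cut at about 13% in these data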
ADAM10 inh: ADAM10 inhibition, QFRET primary screen. inhibition, % at 7 µM. recombinant ADAM10, EDANS/DABCYL FRET peptide cleavage, 3 h. 370,000 tested, 0.62% active. O14672;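 active = inhibition above a per-campaign cutoff equal to the mean of compounds falling between control-based bounds plus 3 SD, cut at about 20% in these data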;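 note: 0% = DMSO wells while the 100% control is not disclosed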
Target sequence (O14672 214-748 limits assumed): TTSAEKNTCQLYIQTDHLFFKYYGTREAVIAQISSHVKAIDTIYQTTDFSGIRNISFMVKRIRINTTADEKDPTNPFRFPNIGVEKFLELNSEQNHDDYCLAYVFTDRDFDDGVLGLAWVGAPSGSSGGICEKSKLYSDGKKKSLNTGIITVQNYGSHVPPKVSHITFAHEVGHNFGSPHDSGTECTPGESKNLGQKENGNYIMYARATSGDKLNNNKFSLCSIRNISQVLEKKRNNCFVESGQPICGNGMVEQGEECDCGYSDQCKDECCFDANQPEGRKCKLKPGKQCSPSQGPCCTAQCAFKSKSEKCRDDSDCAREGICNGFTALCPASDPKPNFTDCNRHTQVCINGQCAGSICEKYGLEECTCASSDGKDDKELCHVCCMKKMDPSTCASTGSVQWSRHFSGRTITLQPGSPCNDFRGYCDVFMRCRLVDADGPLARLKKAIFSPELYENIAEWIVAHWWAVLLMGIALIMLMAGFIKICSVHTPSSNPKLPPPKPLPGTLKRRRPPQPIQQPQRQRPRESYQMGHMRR
sPLA2 confirm: human GIII-sPLA2 inhibition, confirmation; AID 743280; shares compounds with sPLA2-III inh; 2,000 tested, 34% active; inhibition, % at 12.2 µM; recombinant hGIII-sPLA2, BODIPY PC-A2 QFRET fluorescence;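 active = mean inhibition across triplicates above the hit cutoff set in the earlier primary screen, cut at about 19% in these data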;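 note: 0% = enzyme with DMSO and 100% = DMSO wells lacking enzyme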
BODIPY interf: counter-screen for HGIII-sPLA2 inhibitors: 535nm fluorescence interference | BODIPY FL product fluorescence interference, QFRET | 2,000 tested, 8.5% active | AID 743282 | inhibition, % at 12.2 µM | shares compounds with sPLA2-III inh;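 active = average inhibition above the solvent-only control mean plus 3 SD, cut at about 6% in these data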;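 note: 0% = DMSO with substrate plus product and 100% = DMSO with substrate alone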
535nm interf DR: counter-screen for HGIII-sPLA2 inhibitors: 535nm fluorescence interference, dose response | shares compounds with sPLA2-III inh | BODIPY FL product fluorescence interference, cell-free | IC50, µM | 240 tested, under 10 active;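 active = IC50 at or below 10 µM; inactive = IC50 above 10 µM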
* hit, by the source's call; i = inactive; nt = no result given; ! = a repeat was not active. Rows were chosen to be rich in hits. Some 3.4% of all compounds tested hit in one or more screens of this group.

SMILES	ADAM17 inh	PLC-gamma1 inh	PLC-beta3 inh	sPLA2-III inh	proKLK7 act	ADAM10 inh	sPLA2 confirm	BODIPY interf	others
CC(C)c1ccc(OC[C@@H](O)CN2CCC(C(O)(c3ccccc3)c3ccccc3)CC2)cc1	4	2	5	-29	0	6	nt	nt
COc1ccc(C(=O)NC(=S)NNC(=O)c2c(-c3ccccc3)noc2C)cc1OC	2	1	-6	20*	0	5	29*	-10	535nm interf DR=>122
N/C(=N\OC(=O)CCCc1ccccc1)c1ccccc1Cl	-1	0	-9	2	0	5	nt	nt
COc1cccc(N=Nc2c(N)[nH][nH]c2=O)c1	2	3	3	-2	0	12	nt	nt
CCOc1cc(C(=O)NC)cc(OCC)c1OCC	-5	6	-2	20*	-1	-5	-5	-7
CCc1ccc(N2C(=O)C3NN=C(C(=O)OCc4ccccc4)C3C2=O)cc1 (centres undefined)	-4	-2	-2	8	1	-2	nt	nt
Cc1cccc2nc(CSC(=N)N)c(Br)n12	-8	-10	-15	24*	0	-27	11	-11
Cc1ccc(C(=O)Cc2ccccc2)c(O)c1	-5	-3	-2	-24	-1	-3	nt	nt
COCCCn1cc(CN2CC=CS2(=O)=O)nn1	-10	3	-1	21*	0	-6	0	-6
C=CCNC(=S)NNC(=O)c1csc(C)c1C	-1	8	0	24*	0	13	21*	-7
O=c1[nH]c(=S)[nH]c2nc(-c3ccccc3)cnc12	-13	-31	-52	12	-1	-47	nt	nt
N#Cc1ccc(-c2csc(NNC(=O)c3ccc(Br)cc3)n2)cc1	4	-9	-21	46*	0	11	36*	11*
Cc1ccc2[nH]c(-c3cccc(F)c3)cc(=O)c2c1	-24	-14	-21	-5	0	-78	nt	nt
Cc1ccc(NC(=O)c2cc(-c3ccco3)on2)cc1C	-18	-10	-25	-8	2	-49	nt	nt
COC(=O)C1=CN(Cc2ccc(OC)c(OC)c2)C=C(C(=O)OC)C1c1ccc(F)cc1	i	i	i	-5	-22	i	nt	nt
CC(C)NC(=S)N/N=C/c1ccc2c(c1)OCCO2	1	-7	-7	19*	0	5	18	-5
O=C(OCc1ccccc1)N1CCC2CC1c1ccc(N3CCNCC3)cc12 (centres undefined)	-4	0	-4	31*	0	-12	-4	-35
COc1ccccc1C(=O)NCCC(=O)Nc1ccc(S(=O)(=O)N2C(C)CCCC2C)cc1 (centres undefined)	4	1	-7	-23	0	0	nt	nt
Fc1ccc2nc(-c3ccc(CN4CCC5(CC4)CNc4ccccc45)cc3)c(-c3ccccc3)nc2c1	-10	-12	-19	20*	1	-51	17	-8
COc1ccc(NC(=S)NCc2ccc3c(c2)cc(C)n3C)cc1	-2	-4	-12	22*	0	-20	2	-2
CCCCCCCCN1C(=O)[C@@H](CC(=O)NCc2ccc(OC)c(OC)c2)C[C@@]2(C(=O)OC)C1=C[C@H](C(C)(C)C)O[C@@H]2C	-4	1	-1	-6	0	-4	nt	nt
CCC(=O)NC(c1ccc(Cl)cc1Cl)c1ccc2cccnc2c1O (centres undefined)	4	-21	-24	33*	1	10	25*	-6
S=C(Nc1ccccc1)Nc1ccccn1	-1	1	4	10	-1	-13	nt	nt
COc1ccc(CN2CCC(CNC(=O)Nc3ccccc3)CC2)cc1	1	3	2	-2	0	2	nt	nt
Cc1ccc(NC(=O)NCCSc2ccc(C)cc2)cc1	7	2	2	-12	0	10	nt	nt
SMILES	ADAM17 inh	PLC-gamma1 inh	PLC-beta3 inh	sPLA2-III inh	proKLK7 act	ADAM10 inh	sPLA2 confirm	BODIPY interf	others
c1ccc(C2(CN3CCNC[C@H]3Cc3cccc4ccccc34)CC2)cc1	2	0	-1	23*	0	-6	6	-40
COC(=O)c1cc2c(c3c4ccccc4n(S(=O)(=O)c4ccc(OC)cc4)c13)C(=O)N(Cc1ccccc1OC)C2	0	-14	-21	2	-2	1	nt	nt
Cc1cccc(NC(=S)NNC(=O)c2ccc(O)cc2O)c1C	-3	1	-5	42*	0	-16	33*	3	535nm interf DR=>122
CC(=O)Nc1cccc(NC(=O)c2ccc3c(c2)CCN3S(=O)(=O)c2ccccc2)c1	4	0	-4	-7	0	11	nt	nt
COc1ccc(-c2nc3ccccc3c(=O)[nH]2)cc1	-3	-5	-11	9	-1	0	nt	nt
CS(=O)(=O)N1CCN(c2nc3ccc(Cl)cc3s2)CC1	0	8	-6	23*	0	1	-3	-7
COc1ccc(C(=O)NNC(=S)NC(=O)c2ccco2)cc1	6	8	4	20*	0	15	24*	0
CCOC(=O)CC(=O)CSc1nc(CC)c(C)cc1C#N	-12	-38	-48	10	6	-5	nt	nt
CCC(C)(NC(=O)c1ccccc1)C(=O)O (centres undefined)	-2	7	-4	23*	0	-3	2	-6
O=C(NNC(=S)Nc1cccc(C(F)(F)F)c1)c1cccc(Cl)c1	8	-12	-20	24*	0	6	33*	6.5*
S=C(Nc1ccccc1)N1CCCN1c1ccccc1	-5	2	-5	20*	0	-4	4	-8
NC(=S)N/N=C1\CC(c2ccc3c(c2)OCCO3)Oc2ccc(F)cc21 (centres undefined)	-3	-1	-10	21*	0	2	10	-2
CC(C)C[C@H]1CNC(=O)C(=O)N1C[C@@H]1CCCN1C[C@H](Cc1ccccc1)N1C[C@H](CC(C)C)N(CC2CCCCC2)C(=O)C1=O	-5	2	5	11	0	-9	nt	nt
COC(=O)c1sc(C(C)(C)C)cc1CSc1ccccc1	2	3	-4	21*	1	-9	-21	-8

Bioassay records as filed in PubChem BioAssay.
